Records with an inconclusive call do not appear. A call without a number means that no potency is given here. A number with no mark means an inactive call. Active and inactive are the calls of the source. Calls follow the shape of the full dose curve.

A short description of the first experiment: Primary qHTS for inhibitors of MERS-S pseudo-typed particle cell entry (AID 1479149). Also: nearly all actives have a fitted effect of over 60% in size. Also: potency is read from the fitted curve at half-maximal effect. The following applies: MERS-S pseudotyped particle entry, luciferase; series mostly up to 57.1 µM. For orientation: Quantitative high-throughput screening tests each substance at several concentrations.
With `COc1cc2nc(N3CCN(C(=O)c4ccco4)CC3)nc(N)c2cc1OC`, the Potency entry was “inactive”.
For `CN1CCC[C@@H]1CCO[C@](C)(c1ccccc1)c1ccc(Cl)cc1`, the Potency is 4.47 µM (active).
The same measure, in the same setting: the value for `CC(C)C(=O)Nc1ccc([N+](=O)[O-])c(C(F)(F)F)c1` was 22.4 µM (active).
Turning to `NC12CC3CC(CC(C3)C1)C2`, the Potency result was “inactive”.
Consider `CCC(C)(C)C(=O)O[C@H]1C[C@@H](C)C=C2C=C[C@H](C)[C@H](CC[C@@H]3C[C@@H](O)CC(=O)O3)[C@H]21`, for which the Potency result was “inactive”.
In the case of `O=C1N=C(O)CN1/N=C/c1ccc(-c2ccc([N+](=O)[O-])cc2)o1`, the Potency result was “inactive”.
For `CCN(CC)CCNC(=O)c1c(C)[nH]c(/C=C2\C(=O)Nc3ccc(F)cc32)c1C`, the Potency was 11.2 µM (active).
Same read-out and setting: for `CC(=O)O[C@@]12CO[C@@H]1C[C@H](O)[C@@]1(C)C(=O)[C@H](O)C3=C(C)[C@@H](OC(=O)[C@H](O)[C@@H](NC(=O)OC(C)(C)C)c4ccccc4)C[C@@](O)([C@@H](OC(=O)c4ccccc4)[C@H]21)C3(C)C` the value was “inactive”.
Turning to `Cc1nccn1CC1CCc2c(c3ccccc3n2C)C1=O` (centres undefined), the Potency result is “inactive”.
Still for that read-out and setting: the value for `Cc1ccnc2c1NC(=O)c1cccnc1N2C1CC1` was “inactive”; that for `CCCC(=O)Nc1ccc(OCC(O)CNC(C)C)c(C(C)=O)c1` (centres undefined) was “inactive”; that for `CCCCc1ncc(/C=C(\Cc2cccs2)C(=O)O)n1Cc1ccc(C(=O)O)cc1` was “inactive”.
As for `CC(C)c1c(C(=O)Nc2ccccc2)c(-c2ccccc2)c(-c2ccc(F)cc2)n1CC[C@@H](O)C[C@@H](O)CC(=O)O`, the Potency result is “inactive”.
Take `NC(=O)N1c2ccccc2CC(=O)c2ccccc21`: the Potency result is “inactive”.
For `OCCN1C[C@H](O)[C@@H](O)[C@H](O)[C@H]1CO`, the Potency entry was “inactive”.
For `CC(C(=O)O)c1cccc(C(=O)c2ccccc2)c1` (centres undefined), the Potency entry is “inactive”.
For `NC1[C@H]2CN(c3nc4c(cc3F)c(=O)c(C(=O)O)cn4-c3ccc(F)cc3F)C[C@@H]12` (some centres undefined), the Potency entry is “inactive”.
On to `Cc1ccc(C(=O)c2cc(O)c(O)c([N+](=O)[O-])c2)cc1`, for which the Potency result was “inactive”.
On to `CCN(CCO)CCCC(C)Nc1ccnc2cc(Cl)ccc12` (centres undefined), for which the activity change, negative = inhibition is 3.49% [at 5.34 µM].
As to `CNS(=O)(=O)CCc1ccc2[nH]cc(C3CCN(C)CC3)c2c1`, the Potency result is “inactive”.
As for `O=C(c1ccccc1)c1ccc2n1CCC2C(=O)O` (centres undefined), the Potency result was “inactive”.
Take `COc1ccc(-c2cc(=S)ss2)cc1`: the Potency result was “inactive”.
On the same count and under the same terms, the value for `C=C(c1ccc(C(=O)O)cc1)c1cc2c(cc1C)C(C)(C)CCC2(C)C` was “inactive”; that for `Cc1[nH]cnc1CN1CCc2c(c3ccccc3n2C)C1=O` was “inactive”; that for `CCC1C(=O)OCC1Cc1cncn1C` (centres undefined) was “inactive”.
Same read-out and setting: the value for `CC(=O)CCCCn1c(=O)c2c(ncn2C)n(C)c1=O` was “inactive”.

The next experiment is described as follows: Primary qHTS for Vero E6 cytotoxicity: counterscreen for inhibitors of SARS-S pseudo-typed particle cell entry (AID 1479150). The following applies: cell viability; series mostly up to 57.1 µM.
On to `CNCC[C@@H](Oc1ccccc1C)c1ccccc1`, for which the Potency result is “inactive”.
For `CN1CCC[C@@H]1CCO[C@](C)(c1ccccc1)c1ccc(Cl)cc1`, the Potency result was “inactive”.
The same measure, in the same setting: for `NC12CC3CC(CC(C3)C1)C2` the value was “inactive”.
Same read-out and setting: the value for `O=C1N=C(O)CN1/N=C/c1ccc(-c2ccc([N+](=O)[O-])cc2)o1` was “inactive”; that for `Nc1ccn([C@@H]2O[C@H](CO)[C@@H](O)C2(F)F)c(=O)n1` was “inactive”.
For the compound `CC(=O)O[C@@]12CO[C@@H]1C[C@H](O)[C@@]1(C)C(=O)[C@H](O)C3=C(C)[C@@H](OC(=O)[C@H](O)[C@@H](NC(=O)OC(C)(C)C)c4ccccc4)C[C@@](O)([C@@H](OC(=O)c4ccccc4)[C@H]21)C3(C)C`, the Potency entry was “inactive”.
As for `Cc1nccn1CC1CCc2c(c3ccccc3n2C)C1=O` (centres undefined), the Potency entry was “inactive”.
As for `Cc1ccnc2c1NC(=O)c1cccnc1N2C1CC1`, the Potency result is “inactive”.
Same read-out and setting: for `COc1c(C)c2c(c(O)c1C/C=C(\C)CCC(=O)O)C(=O)OC2` the value was “inactive”.
Consider `CN1CCN(CCCN2c3ccccc3Sc3ccc(Cl)cc32)CC1`, for which the Potency entry was “inactive”.
Consider `CCCC(=O)Nc1ccc(OCC(O)CNC(C)C)c(C(C)=O)c1` (centres undefined), for which the Potency result was “inactive”.
With `OCCN1CCN(CCCN2c3ccccc3Sc3ccc(Cl)cc32)CC1`, the Potency result is “inactive”.
The same measure, in the same setting: for `CCCCc1ncc(/C=C(\Cc2cccs2)C(=O)O)n1Cc1ccc(C(=O)O)cc1` the value was “inactive”.
Regarding `NC(=O)N1c2ccccc2CC(=O)c2ccccc21`, the Potency result was “inactive”.
Still for that read-out and setting: for `OCCN1C[C@H](O)[C@@H](O)[C@H](O)[C@H]1CO` the value was “inactive”; for `CC(C(=O)O)c1cccc(C(=O)c2ccccc2)c1` (centres undefined), “inactive”.
The same measure, in the same setting: for `NC1[C@H]2CN(c3nc4c(cc3F)c(=O)c(C(=O)O)cn4-c3ccc(F)cc3F)C[C@@H]12` (some centres undefined) the value was “inactive”; for `Cc1ccc(C(=O)c2cc(O)c(O)c([N+](=O)[O-])c2)cc1`, “inactive”.
Turning to `CCN(CCO)CCCC(C)Nc1ccnc2cc(Cl)ccc12` (centres undefined), the outcome was “inactive [at 5.34 µM]”.
On to `Cc1ccc(-n2[nH]c(C)c(N=Nc3cccc(-c4cccc(C(=O)O)c4)c3O)c2=O)cc1C`, for which the Potency entry is “inactive”.
The same measure, in the same setting: the value for `COC(=O)C1=C(C)NC(C)=C(C(=O)OCC(C)C)C1c1ccccc1[N+](=O)[O-]` (centres undefined) was “inactive”; that for `CNS(=O)(=O)CCc1ccc2[nH]cc(C3CCN(C)CC3)c2c1` was “inactive”; that for `O=C(c1ccccc1)c1ccc2n1CCC2C(=O)O` (centres undefined) was “inactive”.
Regarding `O=C(O)c1ccc(-n2nc(-c3ccccc3O)nc2-c2ccccc2O)cc1`, the Potency entry was “inactive”.
On the same count and under the same terms, for `C=C(c1ccc(C(=O)O)cc1)c1cc2c(cc1C)C(C)(C)CCC2(C)C` the value was “inactive”; for `Cc1[nH]cnc1CN1CCc2c(c3ccccc3n2C)C1=O`, “inactive”; for `CCC1C(=O)OCC1Cc1cncn1C` (centres undefined), “inactive”.
Still for that read-out and setting: the value for `CC(=O)CCCCn1c(=O)c2c(ncn2C)n(C)c1=O` was “inactive”.

The values are drawn from PubChem BioAssay (NCATS).
